Reference: PubChem BioAssay AID1159580 (chemical genetic matrix, 2015)
Values joined by “and” are separate entries in the source; they are usually repeats but may differ in a detail not shown here. Identical values can stand only once. The whole screen tested about 5,500 compounds, of which about 2,000 (36%) were called active. Inconclusive results (about 18%) are left out. Rule as the data show it: active = normalized growth mostly below about 0.91 (no sharp cut-off); inconclusive = no clear call, values can overlap the other calls; inactive = mostly above about 0.92. Some of the results follow.

Assay: chemical genetic growth profiling, strain panel (AID 1159580);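 also: tested at 20 µM; growth read once vehicle control cultures reached saturation at 30 °C; 1 = growth at the plate median or of vehicle wells; lower values mean less growth of the strain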
Details: S. cerevisiae deletion strains, growth OD

Measured: normalized growth

CNC[C@H](O)c1cccc(O)c1
inactive: locus YAL013W, strain DEP1, stronger effect = lower value 1.01 | locus YAL021C, strain ccr4, stronger effect = lower value 0.979 | locus YAL026C, strain drs2, stronger effect = lower value 0.997 | locus YAL030W, strain snc1, stronger effect = lower value 0.986 | locus YBL061C, strain skt5, stronger effect = lower value 0.988 | locus YBR009C, strain hhf1, stronger effect = lower value 0.995 | locus YBR021W, strain FUR4, stronger effect = lower value 1 | locus YBR023C, strain chs3, stronger effect = lower value 0.986 | locus YBR171W, strain sec66, stronger effect = lower value 0.98 | locus YBR229C, strain ROT2, stronger effect = lower value 1.01 | locus YBR231C, strain swc5, stronger effect = lower value 0.967 | locus YBR279W, strain paf1, stronger effect = lower value 0.991 | locus YCL011C, strain gbp2, stronger effect = lower value 1 | locus YCL016C, strain dcc1, stronger effect = lower value 0.983 | locus YCL029C, strain bik1, stronger effect = lower value 1.02 | locus YCL069W, strain vba3, stronger effect = lower value 0.991 | locus YCR088W, strain abp1, stronger effect = lower value 0.986 | locus YDL005C, strain med2, stronger effect = lower value 0.968 | locus YDL035C, strain GPR1, stronger effect = lower value 1.01 | locus YDL040C, strain nat1, stronger effect = lower value 0.984 | locus YDL074C, strain BRE1, stronger effect = lower value 1.01 | locus YDL101C, strain DUN1, stronger effect = lower value 1.01 | locus YDL134C, strain PPH21, stronger effect = lower value 1.01 | locus YDL185W, strain tfp1, stronger effect = lower value 1.02 | locus YDL192W, strain arf1, stronger effect = lower value 1.02 | locus YDR001C, strain nth1, stronger effect = lower value 0.991 | locus YDR069C, strain doa4, stronger effect = lower value 0.982 | locus YDR101C, strain arx1, stronger effect = lower value 1.02 | locus YDR137W, strain rgp1, stronger effect = lower value 0.966 | locus YDR150W, strain NUM1, stronger effect = lower value 1.01 | locus YDR159W, strain sac3, stronger effect = lower value 0.981 | locus YDR162C, strain NBP2, stronger effect = lower value 1.01 | locus YDR195W, strain ref2 0.91 | locus YDR297W, strain sur2, stronger effect = lower value 0.981 | locus YDR318W, strain mcm21, stronger effect = lower value 1.02 | locus YDR334W, strain swr1, stronger effect = lower value 0.982 | locus YDR335W, strain msn5, stronger effect = lower value 0.99 | locus YDR388W, stronger effect = lower value 1.01 | locus YDR392W, strain spt3, stronger effect = lower value 1 | locus YDR502C, strain sam2, stronger effect = lower value 1.01 | locus YEL003W, strain gim4, stronger effect = lower value 0.989 | locus YEL037C, strain rad23, stronger effect = lower value 0.984 | locus YEL061C, strain CIN8 (second series), stronger effect = lower value 0.99 | locus YEL061C, strain CIN8, stronger effect = lower value 1.01 | locus YER015W, strain faa2, stronger effect = lower value 0.969 | locus YER016W, strain bim1, stronger effect = lower value 0.981 | locus YER110C, stronger effect = lower value 1.02 | locus YER111C, strain swi4, stronger effect = lower value 0.988 | locus YER155C, strain BEM2 (second series), stronger effect = lower value 0.953 | locus YER155C, strain BEM2, stronger effect = lower value 1 | locus YER167W, strain BCK2, stronger effect = lower value 1.01 | locus YFR010W, strain ubp6, stronger effect = lower value 0.976 | locus YGL078C, strain dbp3, stronger effect = lower value 1.01 | locus YGL086W, strain mad1, stronger effect = lower value 1 | locus YGL167C, strain pmr1, stronger effect = lower value 0.983 | locus YGL173C, strain kem1, stronger effect = lower value 0.955 | locus YGL227W, strain vid30, stronger effect = lower value 0.971 | locus YGL240W, strain doc1, stronger effect = lower value 0.95 | locus YGL248W, strain PDE1, stronger effect = lower value 1 | locus YGL253W, strain hxk2, stronger effect = lower value 1.01 | locus YGR078C, strain PAC10, stronger effect = lower value 0.996 | locus YGR135W, strain pre9, stronger effect = lower value 1 | locus YGR229C, strain SMI1, stronger effect = lower value 0.992 | locus YGR252W, strain gcn5, stronger effect = lower value 0.989 | locus YHR013C, strain ard1, stronger effect = lower value 0.982 | locus YHR027C, strain rpn1, stronger effect = lower value 0.99 | locus YHR030C, strain SLT2, stronger effect = lower value 1 and 1.01 | locus YHR079C, strain IRE1 (second series), stronger effect = lower value 1.02 | locus YHR079C, strain IRE1, stronger effect = lower value 1.03 | locus YHR094C, strain hxt1, stronger effect = lower value 1.02 | locus YHR129C, strain ARP1, stronger effect = lower value 1.01 | locus YHR142W, strain chs7, stronger effect = lower value 1 | locus YHR200W, strain rpn10, stronger effect = lower value 1.02 | locus YIL066C, strain RNR3, stronger effect = lower value 1.01 | locus YIL073C, strain SPO22, stronger effect = lower value 1.04 | locus YIL125W, strain kgd1, stronger effect = lower value 1.01 | locus YIR030C, strain dcg1, stronger effect = lower value 1.01 | locus YJL092W, strain hpr5, stronger effect = lower value 0.977 | locus YJL095W, strain BCK1 (second series), stronger effect = lower value 0.98 | locus YJL095W, strain BCK1, stronger effect = lower value 1.01 and 1.02 | locus YJL115W, strain asf1, stronger effect = lower value 0.976 | locus YJL129C, strain trk1, stronger effect = lower value 0.977 | locus YJL134W, strain LCB3, stronger effect = lower value 1 | locus YJL154C, strain vps35, stronger effect = lower value 0.987 | locus YJL164C, strain tpk1, stronger effect = lower value 0.985 | locus YJL166W, strain qcr8, stronger effect = lower value 0.956 | locus YJL168C, strain set2, stronger effect = lower value 1.02 | locus YJL187C, strain SWE1 (second series), stronger effect = lower value 1.01 | locus YJR043C, strain POL32, stronger effect = lower value 0.996 | locus YJR066W, strain TOR1, stronger effect = lower value 0.969 | locus YJR075W, strain HOC1, stronger effect = lower value 1
